According to PubChem BioAssay (Tox21):
“And” between values parts separate entries of the source, which are not always exact repeats. Equal entries are not always repeated. Results filed as inconclusive are left out. A call without a number means that no potency is given here. The source holds several records for some structures; these can differ, active in one and inactive in another. The source made the active and inactive calls. Unless noted, calls come from the whole dose curve; as a rule, active = well fitted curve in the direction sought with a large enough effect in the repeat runs; inconclusive = weak or mixed curves; inactive = no such curve, though single readings can be large; an effect the other way counts as inactive or inconclusive.

Columns and labels:
[1] = qHTS assay to identify small molecule agonists of the RXR signaling pathway - cell viability counter screen (AID 1159529); note: nearly all actives have a fitted effect of over 50% in size;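 for activity change, negative = cytotoxicity: HEK 293T cells carrying an RXR-alpha UAS beta-lactamase reporter; series mostly up to about 77 µM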
How it was run: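 Counter screen: CellTiter-Glo luminescence. Cells: RXR-alpha-UAS-bla HEK 293T. Medium: 2% charcoal-stripped FBS. Treatment: 16 h, 37 C. Reagent incubation: 30 min, RT.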

[2] = qHTS assay to identify small molecule antagonists of the retinoid acid receptor (RAR) signaling pathway - cell viability counter screen (AID 1159551); note: nearly all actives have a fitted effect of over 35% in size
How it was run: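 Cytotoxicity counter screen in C3RL4 cells: 6 h compound exposure with 1 uM retinol (final), viability from cellular ATP by luminescence.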

[3] = qHTS assay to identify small molecule antagonists of the retinoic acid receptor (RAR) signaling pathway (AID 1159552; note: nearly all actives have a fitted effect of over 50% in size)
How it was run: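 Antagonism of retinol-induced RARE reporter activity was measured in C3RL4 cells. Exposure to compounds and 1 uM final retinol lasted 6 hr at 37 C, with luminescence as endpoint.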

[4] = qHTS assay to identify small molecule agonists of the retinoic acid receptor (RAR) signaling pathway (AID 1159553)
How it was run: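 Agonist activity was scored in C3RL4 cells bearing a retinoic acid response element luciferase construct. Cells were treated with compounds for 6 hr at 37 C, and luciferase signal was measured as luminescence.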

[5] = qHTS assay to identify small molecule antagonists of the estrogen related receptor (ERR) signaling pathway from Tox21 library - cell viability counter screen (AID 1224834); note: nearly all actives have a fitted effect of over 30% in size
How it was run: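 Cytotoxicity of test substances is gauged in the same ERR cells used for the antagonist screen, after 17.5 h of compound treatment at 37 C, by CellTiter-Fluor fluorescence measured after 30 min.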

[6] = biological target: Luciferin 4-monooxygenase (Photinus pyralis) (UniProt P08659); assay: qHTS assay to identify small molecule inhibitors of firefly luciferase (AID 1224835); note: nearly all actives have a fitted effect of over 25% in size; for activity change, negative = inhibition: series mostly up to about 120 µM
How it was run: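 Quantitative HTS format; KM concentrations of both substrates. Purified P. pyralis FLuc activity quantified from luminescence images.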

[7] = qHTS assay to identify small molecule antagonists of the constitutive androstane receptor (CAR) signaling pathway - cell viability counter screen (AID 1224837); note: nearly all actives have a fitted effect of over 45% in size; for activity change, negative = cytotoxicity: series mostly up to about 92 µM
How it was run: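 Multiplexed cytotoxicity read-out for the CAR antagonist screen: double-stable HepG2-CYP2B6-hCAR cells co-treated with 50 nM CITCO (final) and compound over 15 concentrations, incubated 23 hr, then assessed by CellTiter-Fluor fluorescence.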

[8] = biological target: Nuclear receptor subfamily 1 group I member 3 (Homo sapiens) (UniProt Q14994); assay: qHTS assay to identify small molecule antagonists of the constitutive androstane receptor (CAR) signaling pathway (AID 1224838); note: nearly all actives have a fitted effect of over 40% in size
How it was run: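 Compounds were titrated across 15 concentrations onto HepG2 cells double-stably expressing hCAR and a CYP2B6-2.2kb reporter, together with 50 nM CITCO (final). After 24 h at 37 C, luciferase activity was measured by luminescence.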

[9] = qHTS assay to identify small molecule antagonists of the estrogen related receptor signaling pathway with the pleiotropic PPARgamma coactivator (PGC) from Tox21 10K library - cell viability counter screen (AID 1224840; active = well fitted cell-killing curve with a large enough effect in the repeat runs, not every such curve was filed as active; note: nearly all actives have a fitted effect of over 40% in size)
How it was run: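 Step one, plate 2,000 PGC/ERR cells per well; step two, incubate 6 h at 37 C/5% CO2; step three, pin-transfer compounds; step four, incubate 17.5 h; step five, add CellTiter-Fluor and read fluorescence after 30 min.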

[10] = qHTS assay to identify small molecule antagonists of the estrogen related receptor signaling pathway with the pleiotropic PPARgamma coactivator (PGC) from Tox21 10K library (AID 1224841; call rule not given here; note: actives are mostly falling curves and most rising ones were filed inactive; nearly all actives have a fitted effect of over 50% in size; for activity, negative = inhibition: series mostly up to about 92 µM)
How it was run: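 Antagonism in this quantitative HTS is taken from loss of luciferase signal in PGC/ERR cells. Cells (2,000/well) are treated with compounds in DMSO after a 6 h settling period and read by One-Glo luminescence after 18 h.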

[11] = qHTS assay to identify small molecule agonists of the estrogen related receptor signaling pathway with the pleiotropic PPARgamma coactivator (PGC) from Tox21 10K library (AID 1224842); note: nearly all actives have a fitted effect of over 15% in size
How it was run: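 PGC/ERR reporter cells (NTP line) were seeded 2,000 per well, rested 6 h at 37 C/5% CO2, then pin-dosed with compounds in DMSO for 18 h at 37 C; luciferase read by One-Glo luminescence after 30 min at room temperature.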

[12] = biological target: Thyrotropin receptor (Homo sapiens) (UniProt P16473); assay: qHTS assay to identify small molecule agonists of the thyroid stimulating hormone receptor (TSHR) signaling pathway (AID 1224843; calls by dose curve; note: nearly all actives have a fitted effect of over 45% in size)
How it was run: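 Cell line HEK293 with TSHR; density 800/well. Exposure 30 min RT. Readout HTRF cAMP (cAMP-d2/anti-cAMP-cryptate), 1 h RT before reading.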

[13] = qHTS assay to identify small molecule agonists of the constitutive androstane receptor (CAR) signaling pathway - cell viability counter screen (AID 1224836); note: nearly all actives have a fitted effect of over 45% in size; for viability change, negative = cytotoxic: series mostly up to about 92 µM
How it was run: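 Double-stable HepG2 hepatoma cells (hCAR plus CYP2B6-2.2kb) are treated for 23 h at 37 C with test compounds in 15-point concentration series. PK11195 at 0.75 uM final is co-added. Cell viability is quantified by CellTiter-Fluor.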

[14] = biological target: Nuclear receptor subfamily 1 group I member 3 (Homo sapiens) (UniProt Q14994); assay: qHTS assay to identify small molecule agonists of the constitutive androstane receptor (CAR) signaling pathway (AID 1224839); note: nearly all actives have a fitted effect of over 15% in size;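 for activation: HepG2 cells stably carrying human CAR and a CYP2B6 luciferase reporter; series mostly up to about 92 µM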
How it was run: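 Readout: firefly luciferase luminescence via ONE-Glo. System: HepG2 double-stable for hCAR and CYP2B6-2.2kb. Conditions: 15-point compound titration, PK11195 at 0.75 uM final, 24 h incubation.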
Potency is the fitted concentration of half-maximal effect.

Luciferin 4-monooxygenase (Photinus pyralis), sequence (P08659 whole entry, looked up): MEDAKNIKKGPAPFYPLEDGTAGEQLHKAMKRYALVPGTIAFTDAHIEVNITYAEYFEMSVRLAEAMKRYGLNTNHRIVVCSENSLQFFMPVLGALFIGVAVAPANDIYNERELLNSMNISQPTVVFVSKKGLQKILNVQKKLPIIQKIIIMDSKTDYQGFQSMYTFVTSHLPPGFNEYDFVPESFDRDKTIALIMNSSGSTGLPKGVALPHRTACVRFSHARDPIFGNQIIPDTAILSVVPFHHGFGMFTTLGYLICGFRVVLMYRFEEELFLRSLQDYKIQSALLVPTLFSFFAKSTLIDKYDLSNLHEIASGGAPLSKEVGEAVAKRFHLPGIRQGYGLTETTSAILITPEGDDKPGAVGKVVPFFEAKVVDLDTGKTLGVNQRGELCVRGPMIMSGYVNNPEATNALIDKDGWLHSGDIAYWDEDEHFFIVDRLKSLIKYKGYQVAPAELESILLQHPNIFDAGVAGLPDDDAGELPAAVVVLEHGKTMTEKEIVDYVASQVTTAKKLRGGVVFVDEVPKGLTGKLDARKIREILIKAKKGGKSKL
Thyrotropin receptor (Homo sapiens), sequence (P16473 whole entry, looked up): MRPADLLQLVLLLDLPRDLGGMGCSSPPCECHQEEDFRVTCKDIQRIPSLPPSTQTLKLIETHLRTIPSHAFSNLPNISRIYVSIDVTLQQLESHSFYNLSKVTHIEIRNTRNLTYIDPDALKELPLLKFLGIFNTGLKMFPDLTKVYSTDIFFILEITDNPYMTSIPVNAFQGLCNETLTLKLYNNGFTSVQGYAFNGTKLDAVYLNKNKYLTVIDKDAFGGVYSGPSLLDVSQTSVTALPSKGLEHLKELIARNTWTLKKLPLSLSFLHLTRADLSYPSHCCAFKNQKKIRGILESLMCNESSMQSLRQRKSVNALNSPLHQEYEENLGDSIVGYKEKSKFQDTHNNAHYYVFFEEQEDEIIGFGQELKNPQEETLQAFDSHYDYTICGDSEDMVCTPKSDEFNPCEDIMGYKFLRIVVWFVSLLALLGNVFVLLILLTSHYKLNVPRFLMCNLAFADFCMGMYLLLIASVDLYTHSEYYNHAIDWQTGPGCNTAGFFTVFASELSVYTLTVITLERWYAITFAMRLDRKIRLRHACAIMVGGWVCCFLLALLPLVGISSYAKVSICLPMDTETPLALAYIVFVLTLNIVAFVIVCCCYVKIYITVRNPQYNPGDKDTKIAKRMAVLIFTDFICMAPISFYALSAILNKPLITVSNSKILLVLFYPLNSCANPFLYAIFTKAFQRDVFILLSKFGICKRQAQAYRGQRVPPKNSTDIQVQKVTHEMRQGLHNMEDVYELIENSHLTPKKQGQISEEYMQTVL
Nuclear receptor subfamily 1 group I member 3 (Homo sapiens), sequence (Q14994 whole entry, looked up): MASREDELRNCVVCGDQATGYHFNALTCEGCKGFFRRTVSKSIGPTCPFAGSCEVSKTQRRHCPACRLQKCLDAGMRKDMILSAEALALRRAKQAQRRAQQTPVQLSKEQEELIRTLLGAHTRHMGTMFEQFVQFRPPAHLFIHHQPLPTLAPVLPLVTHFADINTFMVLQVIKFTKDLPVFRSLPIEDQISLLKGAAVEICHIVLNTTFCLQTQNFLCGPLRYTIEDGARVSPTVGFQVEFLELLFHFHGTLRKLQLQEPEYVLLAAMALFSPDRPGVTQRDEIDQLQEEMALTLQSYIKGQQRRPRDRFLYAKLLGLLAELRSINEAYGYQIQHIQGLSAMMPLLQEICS

O=C(O)CCc1ccccc1
Potency [1]: inactive
Potency [2]: inactive
Potency [3]: inactive
Potency [4]: inactive
Potency [5]: inactive
Potency [6]: inactive
Potency [7]: inactive
Potency [8]: inactive
Potency [9]: inactive
Potency [10]: inactive
Potency [11]: inactive
Potency [12]: inactive

CC(C)(C)NCC(O)COc1ccccc1OCC1CCCO1 (stereo unspecified)
Potency [1]: inactive
Potency [2]: inactive
Potency [3]: inactive
Potency [4]: inactive
Potency [5]: inactive
Potency [6]: inactive
Potency [7]: inactive
Potency [8]: inactive
Potency [9]: inactive
Potency [10]: inactive
Potency [11]: inactive

CC(C)(c1ccccc1)c1ccc(Nc2ccc(C(C)(C)c3ccccc3)cc2)cc1
Potency [1]: inactive
Potency [2]: inactive
Potency [3]: inactive
Potency [4]: inactive
Potency [5]: inactive
Potency [6]: inactive
Potency [13]: inactive
Potency [7]: inactive
Potency [8]: inactive
Potency [9]: inactive
Potency [10]: inactive
Potency [11]: inactive

Oc1c(Cl)cc(Cl)cc1Sc1cc(Cl)cc(Cl)c1O
Potency [1]: 49.1 µM (active)
Potency [2]: inactive
Potency [3]: 30.7 µM (active) and 27.8 µM (active) and 27.3 µM (active)
Potency [4]: inactive
Potency [5]: 21.7 µM (active) and 24.3 µM (active)
Potency [6]: inactive
Potency [13]: inactive
Potency [8]: 17.3 µM (active) and 62.1 µM (active)
Potency [14]: inactive
Potency [11]: inactive

CN1C(=O)c2ccc([N+](=O)[O-])cc2C1=O
Potency [1]: inactive
Potency [2]: inactive
Potency [3]: inactive
Potency [4]: inactive
Potency [5]: inactive
Potency [6]: inactive
Potency [13]: inactive
Potency [7]: inactive
Potency [8]: inactive
Potency [9]: inactive
Potency [10]: inactive
Potency [11]: inactive
Potency [12]: inactive

CCCCN(CCO)CCCC
Potency [1]: inactive
Potency [2]: inactive
Potency [3]: inactive
Potency [4]: inactive
Potency [5]: inactive
Potency [6]: inactive
Potency [13]: inactive
Potency [7]: inactive
Potency [8]: inactive
Potency [9]: inactive
Potency [10]: inactive
Potency [11]: inactive
Potency [12]: inactive

c1ccc2cc3c(ccc4ccccc43)cc2c1
Potency [1]: inactive
Potency [2]: inactive
Potency [3]: inactive
Potency [4]: 2.74 µM (active) and 3.86 µM (active)
Potency [5]: inactive
Potency [6]: 5.66 µM (active) and 8.94 µM (active)
Potency [7]: inactive
Potency [8]: inactive
Potency [14]: 30.7 µM (active) and 27.3 µM (active)
Potency [9]: inactive

CC1=CC(=O)c2ccccc2C1=O
Potency [1]: 24.5 µM (active) and 21.3 µM (active)
Potency [2]: 27.3 µM (active)
Potency [3]: 30.6 µM (active)
Potency [4]: inactive
Potency [5]: 61.1 µM (active) and inactive
Potency [6]: inactive
Potency [8]: 30.6 µM (active)
Potency [14]: inactive
Potency [9]: inactive
Potency [10]: 30.6 µM (active)
Potency [11]: inactive

O=C(O)c1cn(-c2ccc(F)cc2)c2cc(N3CCNCC3)c(F)cc2c1=O
Potency [1]: inactive
Potency [2]: inactive
Potency [3]: inactive
Potency [4]: inactive
Potency [5]: inactive
Potency [6]: inactive
Potency [13]: inactive
Potency [7]: inactive
Potency [9]: inactive
Potency [12]: inactive

O=C(Nc1ccccc1SSc1ccccc1NC(=O)c1ccccc1)c1ccccc1
Potency [1]: 19.6 µM (active) and 21.9 µM (active)
Potency [2]: inactive
Potency [3]: 15.4 µM (active)
Potency [5]: 43.5 µM (active) and 48.6 µM (active)
Potency [6]: 5.05 µM (active) and 2.52 µM (active)
Potency [7]: 19.4 µM (active) and 24.3 µM (active)
Potency [8]: 21.8 µM (active) and 30.6 µM (active)
Potency [9]: 30.8 µM (active) and 48.6 µM (active)
Potency [10]: 27.4 µM (active) and 27.3 µM (active)
Potency [11]: inactive

CC(=O)Nc1ccc(C(=O)CCl)cc1
Potency [1]: inactive
Potency [2]: inactive
Potency [3]: inactive and 48.6 µM (active)
Potency [4]: inactive
Potency [5]: inactive
Potency [6]: inactive
Potency [7]: inactive
Potency [9]: inactive
Potency [12]: inactive

CCN(CC)CCOc1ccc(/C(=C(\Cl)c2ccccc2)c2ccccc2)cc1
Potency [1]: 15.8 µM (active) and 10.7 µM (active)
Potency [2]: 49.6 µM (active)
Potency [3]: 24.8 µM (active)
Potency [5]: 55.6 µM (active) and 26.6 µM (active)
Potency [7]: inactive
Potency [8]: inactive
Potency [14]: inactive
Potency [9]: 49.6 µM (active)

CCN(CC)c1ccc2c(C)cc(=O)oc2c1
Potency [1]: inactive
Potency [2]: inactive
Potency [3]: inactive
Potency [4]: inactive
Potency [5]: inactive
Potency [6]: 40.2 µM (active) and 35.6 µM (active)
Potency [8]: inactive
Potency [14]: 27.5 µM (active) and 48.6 µM (active)
Potency [9]: inactive

O=C1Nc2ccccc2C1(c1ccc(O)cc1)c1ccc(O)cc1
Potency [1]: inactive
Potency [2]: inactive
Potency [3]: 61.1 µM (active)
Potency [4]: inactive
Potency [5]: 43.3 µM (active)
Potency [6]: inactive
Potency [13]: inactive
Potency [7]: inactive
Potency [9]: inactive

C=C(C)C1CC=C(C)C(OC(C)=O)C1 (stereo unspecified)
Potency [1]: inactive
Potency [2]: inactive
Potency [3]: inactive
Potency [4]: inactive
Potency [5]: inactive
Potency [6]: inactive
Potency [13]: inactive
Potency [7]: inactive
Potency [9]: inactive
Potency [10]: inactive
Potency [11]: inactive

CCN(CC)C(=O)Nc1ccc(OCC(O)CNC(C)(C)C)c(C(C)=O)c1 (stereo unspecified)
Potency [1]: inactive
Potency [2]: inactive
Potency [3]: inactive
Potency [4]: inactive
Potency [5]: inactive
Potency [6]: inactive
Potency [7]: inactive
Potency [8]: inactive
Potency [14]: inactive
Potency [9]: inactive
Potency [10]: inactive
Potency [11]: inactive
Potency [12]: inactive

CCC[C@H](N[C@@H](C)C(=O)N1[C@H](C(=O)O)C[C@@H]2CCCC[C@@H]21)C(=O)OCC
Potency [1]: inactive
Potency [2]: inactive
Potency [3]: inactive
Potency [4]: inactive
Potency [5]: inactive
Potency [6]: inactive
Potency [13]: inactive
Potency [7]: inactive
Potency [9]: inactive
Potency [12]: inactive

Cc1cc(Cc2cc(C)cc(C(C)(C)C)c2O)c(O)c(C(C)(C)C)c1
Potency [1]: 12.4 µM (active) and 21.9 µM (active)
Potency [2]: 54.8 µM (active) and 48.6 µM (active)
Potency [3]: 43.5 µM (active) and 61.1 µM (active)
Potency [5]: 48.8 µM (active) and 43.3 µM (active)
Potency [6]: inactive
Potency [13]: 61.4 µM (active)
Potency [8]: 19.4 µM (active) and 43.3 µM (active)
Potency [14]: inactive
Potency [9]: 48.8 µM (active) and 43.3 µM (active)
Potency [10]: 48.8 µM (active) and 30.6 µM (active)
Potency [11]: inactive
Potency [12]: 43.5 µM (active) and inactive

CCCOC(=O)c1cc(O)c(O)c(O)c1
Potency [1]: inactive
Potency [2]: inactive
Potency [3]: inactive
Potency [5]: 54.2 µM (active) and 61.1 µM (active)
Potency [13]: inactive
Potency [7]: inactive
Potency [8]: inactive
Potency [14]: inactive and 19.3 µM (active)
Potency [10]: inactive
Potency [11]: 4.31 µM (active)
Potency [12]: inactive

CCCCCCCCCCCCCCCCCl
activity change, negative = cytotoxicity [1]: 6.15% [at 15.8 µM] (inactive)
activity change, negative = cytotoxicity [2]: 4.57% [at 19 µM] (inactive)
activity, negative = inhibition [3]: -10.4% [at 19 µM] (inactive)
Potency [4]: inactive
viability change, negative = cytotoxic [5]: 1.81% [at 19 µM] (inactive)
activity change, negative = inhibition [6]: 0.302% [at 23.6 µM] (inactive)
activity change, negative = cytotoxicity [7]: -1.23% [at 19 µM] (inactive)
activity, negative = inhibition [8]: -1.8% [at 19 µM] (inactive)
viability change, negative = cytotoxic [9]: 6.02% [at 19 µM] (inactive)
activity, negative = inhibition [10]: 65% [at 19 µM] (inactive)
activation [11]: 5.12% [at 19 µM] (inactive)
activation [12]: 0.927% [at 19 µM] (inactive)
